Source: PubChem BioAssay (NCI)
About 79,000 compounds went through this panel and 15% of them were active in at least one assay; those are over-represented in the sample as a whole. Rule as the data show it: active = growth inhibition above about 70%; inactive = the rest.

Legend:
[1] = NCI Yeast Anticancer Drug Screen. Data for the rad50 strain (AID 155);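 also: 0% = growth of vehicle-only cultures of the same strain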; settings: S. cerevisiae rad50 strain growth inhibition; at 50.0 µM; hits give high values
Procedure, shortened: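 Yeast carrying a defined DNA repair defect were exposed to test compounds, and growth was compared with vehicle-treated controls to give percent inhibition.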

[2] = NCI Yeast Anticancer Drug Screen. Data for the mec2-1 strain (AID 157); settings: S. cerevisiae mec2-1 strain, at 50.0 µM, hits give high values
Procedure, shortened: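 Strain: mec2-1 (DNA repair/cell cycle alteration). Compound exposure, then growth measured; inhibition expressed relative to vehicle.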

[3] = NCI Yeast Anticancer Drug Screen. Data for the sgs1 mgt1 strain (AID 161);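 also: 0% = growth of cultures given vehicle only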; settings: S. cerevisiae sgs1 mgt1 strain, at 50.0 µM, hits give high values
Procedure, shortened: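 Test agents were incubated with a DNA-repair-mutant yeast strain. Growth was then read and compared against vehicle-treated controls.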

[4] = NCI Yeast Anticancer Drug Screen. Data for the cln2 rad14 strain (AID 165);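 also: 0% = growth equal to vehicle treated cultures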; settings: S. cerevisiae cln2 rad14 strain, at 50.0 µM, hits give high values
Procedure, shortened: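 Compounds are applied to the cln2 rad14 yeast strain, and growth is then compared with that of vehicle-treated cultures to give inhibition.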

[5] = NCI Yeast Anticancer Drug Screen. Data for the bub3 strain (AID 167); settings: S. cerevisiae bub3 mutant strain, at 50.0 µM, hits give high values
Procedure, shortened: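 Compounds were applied to a genetically altered yeast strain carrying a cell-cycle control defect. Growth inhibition was scored against vehicle-treated controls.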

[6] = NCI Yeast Anticancer Drug Screen. Data for the mlh1 rad18 strain (AID 175); settings: S. cerevisiae mlh1 rad18 strain growth inhibition; at 50.0 µM; hits give high values
Procedure, shortened: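 Read-out is yeast growth inhibition, calculated against vehicle-only controls. The compound was applied to a strain engineered with DNA damage repair alterations.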

Measured: growth inhibition

O=C(O)CNc1ccc(C(=O)O)cc1
inactive: [1] -20.9% | [2] -10.1% | [3] -11.3% | [4] 41.1% | [5] -51.7% | [6] -11.7%

C=CCNC(=S)Nc1ccc(OC(=O)NC(C)(C)C)cc1
inactive: [1] 2% | [2] 29.4% | [3] 26.4% | [4] -16.8% | [5] 25.3% | [6] 0.1%

CN1CC(=O)N(C(=O)c2ccccc2)C1=N
inactive: [1] -6.6% | [2] -17.2% | [3] -6.4% | [4] -17.9% | [5] -2.15% | [6] 9.55%

Cc1nc2c(=O)[nH]c(N)nc2[nH]c1=O
inactive: [1] -10% | [2] -4% | [3] -6.15% | [4] -30.4% | [5] -13.8% | [6] 2.3%

N#Cc1c(N)nc([Se]CC(=O)c2ccc(Cl)cc2)c(C#N)c1-c1ccco1
inactive: [1] -7.45% | [2] -3.45% | [3] 2.3% | [4] 9.4% | [5] 4.1% | [6] 10.9%

Cc1nn(-c2ccc([N+](=O)[O-])cc2)c2c1C(C)(C)C(C#N)=C(N)O2
inactive: [1] -9.9% | [2] -6.7% | [3] -3.5% | [4] -3.55% | [5] 0.65% | [6] 6.95%

O=C1C2C=CC(n3[nH]c(=O)n(Cc4ccccc4)c3=O)CC2C(=O)N1c1ccc(Br)cc1 (stereo not given)
inactive: [1] -3.8% | [2] 3.8% | [3] 3.1% | [4] -30.4% | [5] 4.15% | [6] 2%

CC(C)(C)[Si](C)(C)OC1CCOC1(O)c1ccccn1 (stereo not given)
inactive: [1] 5.75% | [2] 0.65% | [3] 29.6% | [4] 37.1% | [5] 35.8% | [6] -8.2%

COc1cnc2cc(C(=O)O)c3ccccc3c2c1
inactive: [1] 40.5% | [2] 9.7% | [3] 13.2% | [4] 23.1% | [5] -1.15% | [6] 29.1%

OCCCc1nc2ccccc2[nH]1
inactive: [1] -10.3% | [2] -21.8% | [3] -15.1% | [4] 8.85% | [5] -17.7% | [6] 11.1%

Cn1c(-c2ccc(/C=N/N=C(N)N)cc2)c[n+]2ccccc12
inactive: [1] 8.85% | [2] 4.3% | [3] 4% | [4] 0.8% | [5] -3.85% | [6] 32.5%

CCCC1=C(CC)C(C(=O)Nc2c(C)cccc2C)=NC(S)N1 (stereo not given)
inactive: [1] -11.8% | [2] -15.6% | [3] 0.65% | [4] 14.5% | [5] 1.15% | [6] -19.1%

COC(=O)c1c2c(cc3c1CC1(Cc4cc5c(cc4C1)CCCC5)C3)CCCC2
inactive: [1] -6.3% | [2] -16.4% | [3] -21.9% | [4] 12.3% | [5] -5.8% | [6] 7.35%

CCOC(=O)N1c2ccccc2OC1C#N (stereo not given)
inactive: [1] -17.3% | [2] 1.3% | [3] -4.4% | [4] -33.1% | [5] 51.3% | [6] 13.5%

COc1ccc2oc(=O)c(-c3csc(-c4ccccc4)n3)cc2c1
inactive: [1] 13.6% | [2] 5.85% | [3] -5.5% | [4] 1.25% | [5] -24.4% | [6] -45.2%

COC(=O)c1nc(N)[nH]c(=O)c1-c1ccc(Cl)cc1
inactive: [1] -9.5% | [2] -21.9% | [3] -10.9% | [4] 14.8% | [5] -12.7% | [6] -47.8%

COC(=O)CC1(C)[C@H](O)[C@H]2OC(C)(C)O[C@H]2[C@@H]1O (stereo not given in full)
inactive: [1] 7.7% | [2] -10.6% | [3] -18.2% | [4] -3.25% | [5] -7.5% | [6] 38.2%

CCC1=NCCO1
inactive: [1] 5.85% | [2] 0.25% | [3] -2.1% | [4] 4% | [5] 28.1% | [6] -11.7%

Cc1ccccc1N1C(=O)C2CC=CCC2C1=O (stereo not given)
inactive: [1] -13.3% | [2] 0.25% | [3] 12.2% | [4] -34.8% | [5] -14.4% | [6] -21.6%

CCCCCO/C=C/CN1CCOCC1
inactive: [1] 8.85% | [2] 15.2% | [3] 3.1% | [4] -8.5% | [5] 11.8% | [6] -3.2%
